Screening results deposited in PubChem by National Center for Advancing Translational Sciences (NCATS).
Lassa entry: qHTS for Inhibitors of binding or entry into cells for Lassa Virus; Lassa virus pseudotyped entry inhibition, cell-based qHTS; Potency, µM (titrated, usually from 49.2 µM), for the others: top-dose activity change, negative = inhibition, most hits filed as inhibitors; 18,000 compounds, 4.1% hits; AID 720533, 2013
Marburg entry: qHTS for Inhibitors of binding or entry into cells for Marburg Virus. Marburg virus pseudotype entry/binding inhibition, cell-based. Potency, µM (series often up to 49.2 µM), for inactives: top-dose activity change, negative = inhibition, most hits filed as inhibitors. 18,000 compounds, 6.5% hits
* hit, by the source's call; ? = inconclusive; . = not tested or not shown; ! = not confirmed by another sample; [ ] = dose if it differs, or a comment. An excerpt weighted towards active compounds, which were near 7.1% of everything screened. Calls come from the whole dose curve; tested in HEK293 cells. % is set by controls: 0 for no effect and ±100 for the full control effect; potency is the fitted concentration of half-maximal effect.

SMILES	Lassa entry	Marburg entry
Nc1ncnc2c1ccn2[C@@H]1O[C@H](CO)[C@@H](O)[C@H]1O	2.5µM*	1.4µM*
CCN(CC)CCOC(=O)c1ccc(N)cc1	6%	-12%
NC(=NC1C2CC3CC(C2)CC1C3)Nc1ccc(I)cc1 (centres undefined)	8.9µM*	11µM*
COc1cccc(O)c1O	?	13µM*
CO[C@@H]1[C@@H](O[C@@H]2O[C@H](C)[C@@H](O[C@H]3C[C@@](C)(O)[C@@H](O)[C@H](C)O3)[C@H](N(C)C)[C@H]2O)[C@@H](CC=O)C[C@@H](C)[C@@H](O[C@@H]2CC[C@H](N(C)C)[C@@H](C)O2)/C=C/C=C/C[C@@H](C)OC(=O)C[C@H]1OC(C)=O	?	3.2µM*
COc1ccc(C2/C=C\CC(OCc3ccccc3)CC(=O)N2Cc2cccc(F)c2)cc1 (centres undefined)	?	-20%
CC(C)=CCC1=C(O)c2ccccc2C(=O)C1=O	?	5µM*
CN(C)c1ccc(-c2nc(Nc3ccncc3)c3ccccc3n2)cc1	-32%	?
CCOC(=O)C1=CN(CCNC(=O)OC(C)(C)C)C(=O)NC1c1ccccc1 (centres undefined)	-15%[8.59 µM]	21%[8.59 µM]
C=CC[C@@H]1C=C[C@H](ON=C2c3cc(OC)ccc3O[C@H](c3cccc(OC)c3)[C@@H]2O)[C@H](CO)O1	-4%[8.59 µM]	-5%[8.59 µM]
CC[C@]1(c2ncc[nH]2)Cc2ccccc2O1	4%	-18%
C#CCN(C[C@H](NC(=O)OC(C)(C)C)C(C)C)S(=O)(=O)c1ccc(Br)cc1F	11%	-2%
COc1ccccc1-c1cc(NCc2cccnc2)ncn1	9%	11%
CCCCCC(=O)N1C[C@@H](O)[C@H](n2cc(COC(=O)c3ccccc3)nn2)C[C@H]1c1ccccc1	12%	5%
CC1=C(C(=O)Nc2ccc3n[nH]c(C)c3c2)C(c2ccc(C(F)(F)F)cc2)CC(=O)N1 (centres undefined)	1%	?
C=COC[C@H]1CN2[C@H](c3ccc(Br)cc3)[C@H](C)CC[C@H]2C(=O)O1	1%[8.59 µM]	-1%[8.59 µM]
C=C1C(=O)[C@]23[C@H](O)[C@H]1CC[C@H]2[C@@]12COC3(O)[C@H](O)[C@@H]1C(C)(C)CC[C@@H]2O	?	18µM*
COc1cc2c(N3CCN(C(=O)Nc4ccc(OC(C)C)cc4)CC3)ncnc2cc1OCCCN1CCCCC1	?	8.9µM*
COC(=O)N[C@H](C(C(=O)OC)=C(C)NCc1ccccc1)c1cccc(F)c1	4%[8.59 µM]	-11%[8.59 µM]
CC(=O)OC1CC(OC(C)=O)[C@]2(C)C(CC(OC(C)=O)[C@]3(C)C2CC[C@@]2(C)C(c4ccoc4)C[C@H]4O[C@]432)C1(C)C (some centres undefined)	-2%	-22%
CC(=O)O[C@H]1[C@H]2O[C@]23[C@@H]2CC[C@@H]4C[C@@H](O)CC[C@]4(C)[C@H]2CC[C@]3(C)[C@H]1c1ccc(=O)oc1	0.2µM*	0.089µM*
C1CCC(C(C[C@@H]2CCCCN2)C2CCCCC2)CC1	-26%[17.8 µM]	7.9µM*
COCCN1C(=O)N(C)C(c2ccccc2)C(C(C)=O)=C1C (centres undefined)	-18%[8.59 µM]	?
CCN(CC)CC(O)CN1CCCCc2nc(C)c(C)cc21 (centres undefined)	-17%[8.59 µM]	-8%[8.59 µM]
CC(C)[C@H]1C(=O)N2CCC[C@H]2[C@]2(O)O[C@](NC(=O)[C@@H]3C[C@@H]4c5cccc6[nH]cc(c56)C[C@H]4N(C)C3)(C(C)C)C(=O)N12	-19%	7.1µM*
SMILES	Lassa entry	Marburg entry
CCC1CN(CC(=O)N(C)Cc2nc3ccccc3[nH]2)Cc2cc(OC)ccc2O1 (centres undefined)	-2%	-13%
CC(C)CN(C[C@@H](OP(=O)(O)O)[C@H](Cc1ccccc1)NC(=O)O[C@H]1CCOC1)S(=O)(=O)c1ccc(N)cc1	0%	0%
CN(C)CCCN1c2ccccc2Sc2ccc(C(F)(F)F)cc21	?	11µM*
COC(=O)C1=CO[C@@H](C)[C@@H]2CN3CCc4c([nH]c5cc(OC)ccc45)[C@@H]3C[C@H]12	1%	-12%
CC[C@H](C)[C@@H](C(=O)OC)N1Cc2ccccc2Oc2cc(Br)ccc2S1(=O)=O	4%	-26%
NCCc1ccc(O)cc1	?	12%
O=C(Nc1ccc(C(=O)Nc2ccc(C(=O)Nc3ccc(S(=O)(=O)O)c4cc(S(=O)(=O)O)cc(S(=O)(=O)O)c34)cc2)cc1)Nc1ccc(C(=O)Nc2ccc(C(=O)Nc3ccc(S(=O)(=O)O)c4cc(S(=O)(=O)O)cc(S(=O)(=O)O)c34)cc2)cc1	5%	4µM*
CN(C(=O)COc1nc2ccccc2s1)c1ccccc1	-3%	3%
Cn1c(-c2nonc2N)nc2cnccc21	43%	?
OC[C@H]1O[C@@H](n2cnc3cncnc32)[C@H](O)[C@@H]1O	7.9µM*	3.2µM*
Cc1nc2ccc(C(=O)NCC3CCC4(CCN(Cc5cccnc5)CC4)O3)cc2nc1C (centres undefined)	-14%	?
COc1cc(OC)c(CN2CCOc3ccc(CN4CCC(O)CC4)cc3C2)c(OC)c1	?	14µM*
COc1ccc2cc1Oc1ccc(cc1)CC1c3cc(c(OC)cc3CCN1C)Oc1c(OC)c(OC)cc3c1C(C2)N(C)CC3 (centres undefined)	11µM*	1.6µM*
Cc1cnc(-n2ncc(C(=O)NCCc3cccnc3)c2C)nc1-c1cccs1	8%	-19%
CCCC[C@]12Cc3cc(C#N)ccc3[C@H](O1)c1c(cc(C)n(Cc3ccccc3)c1=O)O2	-8%[8.59 µM]	-23%[8.59 µM]
CCN(CC)CCCCN1c2ccccc2Oc2ccc(Cl)cc21	?	6.3µM*
CC(=O)OC1CCC2(C)C3=C(CCC2C1(C)C)[C@@]1(C)CCC(C(C)CCC=C(C)C)[C@@]1(C)CC3 (some centres undefined)	-8%	-14%
COc1c(O)cc2c(=O)oc3c(OC)c(O)cc4c(=O)oc1c2c34	-1%	-12%
CN1CCN(C2Cc3ccccc3Sc3ccc(Cl)cc32)CC1 (centres undefined)	?	13µM*
Nc1nc(Cl)nc2c1ncn2[C@@H]1O[C@H](CO)[C@@H](O)[C@H]1O	32µM*!	?
CCc1ccccc1OC[C@@H](O)CN[C@H]1CCCc2ccccc21	28µM*	8.9µM*
COC(=O)CC=C1c2ccccc2C[C@H](OC)[C@@H]1C	2%[8.59 µM]	-1%[8.59 µM]
C#CCCCON=C1C[C@@H](O)[C@H](O)[C@H]2[C@@H]3C(=O)N(C[C@@H]4CCCO4)C(=O)[C@@H]3CC[C@@H]12	26%[8.59 µM]	3%[8.59 µM]
O=C(O)c1ccccc1O	-6%	5%
C=CCOC(=O)N[C@H](C(C(=O)OC)=C(C)NCc1ccccc1)c1cccc(C(F)(F)F)c1	31%[8.59 µM]	3%[8.59 µM]
SMILES	Lassa entry	Marburg entry
C=CCN1C(=O)CC[C@@]23C1=NC(C(=O)OC)=C(C(=O)OC)[C@@H]2N(C)c1ccccc13	14%[8.59 µM]	14%[8.59 µM]
COC(=O)C1=C(C(=O)OC)[C@@H]2Nc3ccccc3[C@@]23C[C@@H](C(=O)OC)N(C(=O)Nc2ccccc2F)C3=N1	-14%[8.59 µM]	-9%[8.59 µM]
CNCC[C@@H](Oc1ccccc1C)c1ccccc1	3%	28µM*!
C=C1[C@@H]2CCN3C(=O)N[C@@H](c4ccccc4)[C@@]1(C(=O)OCC)C23 (some centres undefined)	17%[8.59 µM]	?
CCC(=O)O[C@@](Cc1ccccc1)(c1ccccc1)[C@@H](C)CN(C)C	-1%[17.8 µM]	6%[17.8 µM]
CNC(=O)[C@@H]1C[C@@H](NCc2cccc(Oc3ccccc3)c2)CN1C(C)C	3%	10µM*
COc1ccc([C@]23Cc4ccccc4[C@H](O2)C2=C(CCCC2=O)O3)cc1	-4%[8.59 µM]	57%[8.59 µM]
Cc1cccc(C(=O)N2CCC(=O)N([C@H](COCc3ccccc3)Cc3ccccc3)CC2)c1	?	-19%
COC(=O)Nc1nc2ccc(S(=O)(=O)c3ccc(NC(=O)Nc4cc(C(F)(F)F)ccc4F)cc3)cc2[nH]1	-20%	-29%
